# Assay results published in the supplement of paper PMC8728848.
# The full list was thinned out, with the strongest signals kept by preference.
# B1: diCBM40 CPF071 (Clostridium perfringens) (protein)
# chain: MAHHHHHHVGTGSNDDDDKSPDPMLSSLGEYKDINLESSNASNITYDLEKYKNLDEGTIVVRFNSKDSKIQSLLGISNSKTKNGYFNFYVTNSRVGFELRNQKNEGNTQNGTENLVHMYKDVALNDGDNTVALKIEKNKGYKLFLNGKMIKEVKDTNTKFLNNIENLDSAFIGKTNRYGQSNEYNFKGNIGFMNIYNEPLGDDYLLSKTGETKALNGSELGSGSGLSSLGEYKDINLESSNASNITYDLEKYKNLDEGTIVVRFNSKDSKIQSLLGISNSKTKNGYFNFYVTNSRVGFELRNQKNEGNTQNGTENLVHMYKDVALNDGDNTVALKIEKNKGYKLFLNGKMIKEVKDTNTKFLNNIENLDSAFIGKTNRYGQSNEYNFKGNIGFMNIYNEPLGDDYLLSKTGETK
# Legend:
# Assay in all cases: glycan array binding signal (z-score within array); higher = stronger binding
# Details in all cases: glycan notation: IUPAC condensed, linker removed
# [1] = molecular target: Fuc(a1-2)Gal(b1-3)GlcNAc(b1-3)[Gal(b1-4)GlcNAc(b1-6)]Gal(b1-4)Glc
# In short: (§1)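 Negative Z-scores can be read as non-binding. The Z-score is calculated within each array and then averaged across arrays of one protein sequence at different concentrations or buffers and across linkers. Arrays, 3228 in all, were curated from the Consortium for Functional Glycomics database and kept only where the protein sequence was available.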
# Fuc(a1-2)Gal(b1-4)GlcNAc = molecular target: Fuc(a1-2)Gal(b1-4)GlcNAc
# In short: as §1
# [2] = molecular target: Fuc(a1-2)Gal(b1-4)GlcNAc(b1-3)[Fuc(a1-3)[Gal(b1-4)]GlcNAc(b1-6)]Gal(b1-4)Glc
# In short: as §1
# [3] = molecular target: Fuc(a1-2)Gal(b1-4)GlcNAc(b1-6)GalNAc
# In short: as §1
# [4] = molecular target: Fuc(a1-2)Gal6S(b1-3)GlcNAc
# In short: as §1
# [5] = molecular target: Fuc(a1-2)[Gal(a1-3)]Gal(b1-3)GlcNAc(b1-2)Man(a1-3)[Fuc(a1-2)[Gal(a1-3)]Gal(b1-3)GlcNAc(b1-2)Man(a1-6)]Man(b1-4)GlcNAc(b1-4)GlcNAc
# In short: as §1
# [6] = molecular target: Fuc(a1-2)[Gal(a1-3)]Gal(b1-3)GlcNAc(b1-6)GalNAc
# In short: as §1
# [7] = molecular target: Fuc(a1-2)[Gal(a1-4)]Gal(b1-4)GlcNAc
# In short: as §1
# [8] = molecular target: Fuc(a1-2)[GalNAc(a1-3)]Gal(b1-3)GlcNAc(b1-6)GalNAc
# In short: as §1
# [9] = molecular target: Fuc(a1-2)[GalNAc(a1-3)]Gal(b1-4)GlcNAc(b1-2)Man(a1-3)[Fuc(a1-2)[GalNAc(a1-3)]Gal(b1-4)GlcNAc(b1-2)Man(a1-6)]Man(b1-4)GlcNAc(b1-4)[Fuc(a1-6)]GlcNAc
# In short: as §1
# [10] = molecular target: Fuc(a1-2)[GalNAc(a1-3)]Gal(b1-4)GlcNAc(b1-6)GalNAc
# In short: as §1
# [11] = molecular target: Fuc(a1-2)[GalNAc(a1-4)]Gal(b1-4)GlcNAc
# In short: as §1
# [12] = molecular target: Fuc(a1-3)[Gal(b1-4)]GlcNAc(b1-2)Man(a1-3)[Fuc(a1-3)[Gal(b1-4)]GlcNAc(b1-2)Man(a1-6)]Man(b1-4)GlcNAc(b1-4)[Fuc(a1-6)]GlcNAc
# In short: as §1
# [13] = molecular target: Fuc(a1-3)[Gal(b1-4)]GlcNAc(b1-3)Gal(b1-4)[Fuc(a1-3)]GlcNAc(b1-3)Gal(b1-4)[Fuc(a1-3)]GlcNAc
# In short: as §1
# [14] = molecular target: Fuc(a1-3)[Gal3S(b1-4)]GlcNAc6S
# In short: as §1
# [15] = molecular target: Gal(b1-3)[Fuc(a1-4)]GlcNAc(b1-3)Gal(b1-3)[Fuc(a1-4)]GlcNAc
# In short: as §1
# [16] = molecular target: Gal(b1-3)[Fuc(a1-4)]GlcNAc(b1-6)GalNAc
# In short: as §1
# Gal(b1-4)Glc = molecular target: Gal(b1-4)Glc
# In short: as §1
# [17] = molecular target: Gal(b1-4)GlcNAc(b1-2)Man(a1-3)[Man(a1-6)]Man(b1-4)GlcNAc(b1-4)GlcNAc
# In short: as §1
# [18] = molecular target: GalNAc(b1-3)Gal(a1-4)Gal(b1-4)GlcNAc(b1-3)Gal(b1-4)Glc
# In short: as §1
# GalNAc(b1-3)GalNAc = molecular target: GalNAc(b1-3)GalNAc
# In short: as §1
# [19] = molecular target: GlcA3S(b1-3)Gal(b1-4)GlcNAc(b1-2)Man
# In short: as §1
# [20] = molecular target: GlcNAc(b1-3)Gal(b1-4)GlcNAc(b1-3)Gal(b1-4)GlcNAc(b1-3)Gal(b1-4)GlcNAc(b1-2)Man(a1-3)[GlcNAc(b1-3)Gal(b1-4)GlcNAc(b1-3)Gal(b1-4)GlcNAc(b1-3)Gal(b1-4)GlcNAc(b1-2)Man(a1-6)]Man(b1-4)GlcNAc(b1-4)GlcNAc
# In short: as §1
# [21] = molecular target: GlcNAc(b1-3)Gal(b1-4)GlcNAc(b1-3)Gal(b1-4)GlcNAc(b1-3)Gal(b1-4)GlcNAc(b1-3)Gal(b1-4)GlcNAc(b1-2)[GlcNAc(b1-3)Gal(b1-4)GlcNAc(b1-3)Gal(b1-4)GlcNAc(b1-3)Gal(b1-4)GlcNAc(b1-3)Gal(b1-4)GlcNAc(b1-6)]Man(a1-6)[GlcNAc(b1-3)Gal(b1-4)GlcNAc(b1-3)Gal(b1-4)GlcNAc(b1-3)Gal(b1-4)GlcNAc(b1-3)Gal(b1-4)GlcNAc(b1-2)Man(a1-3)]Man(b1-4)GlcNAc(b1-4)[Fuc(a1-6)]GlcNAc
# In short: as §1
# [22] = molecular target: Neu5Ac(a2-3)Gal(b1-3)GlcNAc(b1-2)Man(a1-3)[GlcNAc(b1-4)][Neu5Ac(a2-3)Gal(b1-3)GlcNAc(b1-2)Man(a1-6)]Man(b1-4)GlcNAc(b1-4)GlcNAc
# In short: as §1
# [23] = molecular target: Neu5Ac(a2-3)Gal(b1-3)GlcNAc(b1-2)[Neu5Ac(a2-3)Gal(b1-3)GlcNAc(b1-4)]Man(a1-6)[Neu5Ac(a2-3)Gal(b1-3)GlcNAc(b1-2)Man(a1-3)]Man(b1-4)GlcNAc(b1-4)GlcNAc
# In short: as §1
# [24] = molecular target: Neu5Ac(a2-3)Gal(b1-3)[Fuc(a1-4)]GlcNAc
# In short: as §1
# [25] = molecular target: Neu5Ac(a2-3)Gal(b1-3)]Neu5Ac(a2-3)Gal(b1-4)]GlcNAc
# In short: as §1
# [26] = molecular target: Neu5Ac(a2-3)Gal(b1-4)GlcNAc
# In short: as §1
# [27] = molecular target: Neu5Ac(a2-3)Gal(b1-4)GlcNAc(b1-2)Man(a1-3)[Neu5Ac(a2-3)Gal(b1-4)GlcNAc(b1-2)Man(a1-6)]Man(b1-4)GlcNAc(b1-4)[Fuc(a1-6)]GlcNAc
# In short: as §1
binder,measurement,setting,value
B1,glycan array binding signal (z-score),[1],-0.277
same,glycan array binding signal (z-score),Fuc(a1-2)Gal(b1-4)GlcNAc,-0.304
same,glycan array binding signal (z-score),[2],-0.238
same,glycan array binding signal (z-score),[3],-0.304
same,glycan array binding signal (z-score),[4],-0.33
same,glycan array binding signal (z-score),[5],-0.342
same,glycan array binding signal (z-score),[6],-0.307
same,glycan array binding signal (z-score),[7],-0.342
same,glycan array binding signal (z-score),[8],-0.287
same,glycan array binding signal (z-score),[9],-0.324
same,glycan array binding signal (z-score),[10],-0.321
same,glycan array binding signal (z-score),[11],-0.255
same,glycan array binding signal (z-score),[12],-0.084
same,glycan array binding signal (z-score),[13],-0.183
same,glycan array binding signal (z-score),[14],-0.332
same,glycan array binding signal (z-score),[15],-0.31
same,glycan array binding signal (z-score),[16],-0.151
same,glycan array binding signal (z-score),Gal(b1-4)Glc,-0.329
same,glycan array binding signal (z-score),[17],-0.257
same,glycan array binding signal (z-score),[18],-0.306
same,glycan array binding signal (z-score),GalNAc(b1-3)GalNAc,-0.314
same,glycan array binding signal (z-score),[19],-0.33
same,glycan array binding signal (z-score),[20],0.045
same,glycan array binding signal (z-score),[21],-0.23
same,glycan array binding signal (z-score),[22],-0.21
same,glycan array binding signal (z-score),[23],5.89
same,glycan array binding signal (z-score),[24],4.37
same,glycan array binding signal (z-score),[25],8.45
same,glycan array binding signal (z-score),[26],4.46
same,glycan array binding signal (z-score),[27],5.75
